High-throughput results: PubChem BioAssay, Johns Hopkins Ion Channel Center
This is a sample that favours compounds with a hit; in the whole collection about 1.6% have one here.
KCNQ2 enhance – potentiators of rat KCNQ2 potassium channel. Potassium voltage-gated channel subfamily KQT member 2 (Rattus norvegicus), O88943. CHO-K1 KCNQ2, FluxOR thallium flux fluorescence; active compounds read high. B-score at 10 µM. hit rate 0.54% among 310,000. AID 2239, 2010;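 active means fluorescence ratio B-score at least 3 SD of library B-scores, with initial fluorescence B-score within 3 of them, cut at about 5.3 in these data; same plate scores as AID 2156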;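 further: B-score of peak minus minimum over baseline fluorescence ratio after K+ and Tl+ stimulus; positive B-score means potentiation of KCNQ2 with more thallium influx and brighter signal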
KCNQ2 block – rat KCNQ2 potassium channel inhibitors, primary screen, cell-based, CHO-K1, FluxOR thallium flux, B-score | Potassium voltage-gated channel subfamily KQT member 2 (Rattus norvegicus), O88943 | 20 min; active compounds read low | hit rate 1.1% among 310,000 | AID 2156, 2009 | B-score at 10 µM;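 active means fluorescence ratio B-score at most minus 3 library SDs, with starting brightness B-score within 2 library SDs, cut at about -5.5 in these data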
* = called active by the depositor; i = inactive; x = no result given.

SMILES	KCNQ2 enhance	KCNQ2 block
CCOC(=O)N1CCC(NC(=O)CSCc2cnn(-c3ccccc3)c2-n2cccc2)CC1	0.04	i
O=C(Nc1ccccc1Br)c1ccccc1-c1ccccc1	x	i
Cc1cccc(C)c1OC(=O)CCN1C(=O)C2C3C=CC(C4CC34)C2C1=O (stereo not drawn)	x	i
Cc1ccc(SCC(=O)OCC(=O)N(CC(C)C)c2c(N)n(Cc3ccccc3)c(=O)[nH]c2=O)cc1C	x	i
Cc1ccc(CN2CCSc3sccc3C2=O)cc1	x	i
COC(=O)c1c(NC(=O)c2ccc(C)c(S(=O)(=O)Nc3ccccc3C)c2)sc2c1CCCC2	x	i
Cc1ccc(N2C(=O)[C@@H]3[C@H](C2=O)C2c4ccccc4C=CN2[C@@H]3C(=O)c2ccco2)c(C)c1 (stereo partly drawn)	-6.39	-6.39*
COc1ccc(N2CCN(C(CNS(C)(=O)=O)c3ccco3)CC2)cc1 (stereo not drawn)	x	i
C=CCn1c(COc2ccccc2)nnc1SC(C)C(=O)N/N=C/c1cc(Cl)ccc1O (stereo not drawn)	-7.58	-7.58*
[N-]=[N+]=NC1CC(CO)OC1n1ccc(=O)[nH]c1=O (stereo not drawn)	0.67	i
CC(C)Cc1nc(N2CCN(C(=O)c3ccccc3)CC2)c(C#N)c2c1CCC2	-6.57	-6.57*
O=C(O)CCCC(=O)Nc1ccccc1Oc1ccccc1	x	i
COc1ccc(CCN(C)C(=O)c2cc(-c3ccccc3)nc3ccccc23)cc1OC	x	i
CCc1cccc(N(C(=O)c2csnn2)C(C(=O)NC(C)(C)C)c2ccccn2)c1 (stereo not drawn)	x	i
Cc1cc(Cl)ccc1OCC(=O)NCCOc1nc(N2CCCCC2)nc(N2CCOCC2)n1	x	i
Cc1ccc(N2CCCC2=O)cc1S(=O)(=O)N1CCOCC1	1.17	i
Cc1nc(SCC(=O)NC(C)(C)C)c2c(-c3cccs3)csc2n1	-6.23	-6.23*
O=C(CCS(=O)(=O)c1ccc(Br)cc1)NCCC1=CCCCC1	0.55	i
CCOC(=O)Cn1c2ccc(OC)cc2c2nc3ccccc3nc21	x	i
CCc1c(C)nc(SCC(=O)N2C(C)CCCC2C)[nH]c1=O (stereo not drawn)	0.11	i
CCn1c(=O)c([N+](=O)[O-])c(Cl)c2ccccc21	-6.65	-6.65*
CCCN(CCC)C(C(=O)Nc1cccc(OC)c1)c1ccccc1 (stereo not drawn)	-5.93	-5.93*
COc1ccc(Cl)cc1C(=O)NC(C)C	x	i
COc1ccccc1NS(=O)(=O)c1cc(NC(=O)c2ccc3c(c2)OCCO3)ccc1C	0.62	i
CCOC(=O)c1c(-c2ccc(C)o2)csc1N	x	i
SMILES	KCNQ2 enhance	KCNQ2 block
CCn1c(SCc2ccccc2Cl)nc2ccccc21	-6.6	-6.6*
COc1ccccc1CNC(=O)COC(=O)c1cccc(S(=O)(=O)N2CCCCC2)c1	x	i
COc1cccc(-c2nc(NCC3CCCO3)c3ccccc3n2)c1O (stereo not drawn)	x	i
CC(NC(=O)/C=C/c1ccccc1[N+](=O)[O-])C1CC2CCC1C2 (stereo not drawn)	-6.23	-6.23*
Cc1noc(C)c1COc1ccc(C(=O)OCC(=O)NCc2ccccc2Cl)cc1	-6.49	-6.49*
O=C(NC(Cc1c[nH]c2ccccc12)C(=O)N/N=C/c1cccc2ccccc12)c1cccs1 (stereo not drawn)	-8.1	-8.1*
COC(=O)c1cn(NC(=O)Cc2cccc(OC)c2)c(=O)c2ccccc12	7.21*	i
Cc1ccc(S(=O)(=O)NCCc2ccccc2)cc1	x	i
Cc1csc(SCC(=O)Nc2ccc(Cl)cn2)n1	0.39	i
CC(=O)c1ccc(N2CCN(S(=O)(=O)c3cc4c(cc3C)NC(=O)CO4)CC2)cc1	2.81	i
CSCCC(NC(=O)c1ccc(Cl)cc1Cl)C(=O)OCC(N)=O (stereo not drawn)	x	i
CCCCN(C)CC(O)Cn1cc(/C=C/C(=O)c2ccc(OCC)cc2)c2ccccc21 (stereo not drawn)	-6.74	-6.74*
N#CCCN/N=C(/Cc1nc2ccccc2[nH]1)c1cccc(Cl)c1	-5.98	-5.98*
CC1CCN(C(=O)C2CCN(S(=O)(=O)c3ccc(-n4cnnn4)cc3)CC2)CC1	0.95	i
C=CCc1ccc(OCCn2nnc3ccccc32)c(OC)c1	1.86	i
CCOC(=O)c1cnc2ccc(C)cc2c1Sc1ccc(F)cc1	-5.55	-5.55*
c1ccc(-c2cncn2-c2ccccc2)cc1	x	i
CCOC(=O)Cn1c(=NC(=O)CSC(C)=O)sc2cc(OC)ccc21	x	i
COc1ccccc1CNC(=O)c1cccc2c1C(=O)N(Cc1cccnc1)C2	0.26	i
O=C(NC(c1ccccc1)c1ccccc1)C1CCCN(S(=O)(=O)c2cnc[nH]2)C1 (stereo not drawn)	x	i
